Consider ten compounds from PubChem BioAssay (NCATS).

Structures are written as SMILES.

A short description of test [1]: qHTS profiling for inhibitors of Plasmodium falciparum (3D7) proliferation (AID 743322).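 Note: infected erythrocytes exposed to compound for 72 h before lysis; 100% = DMSO vehicle wells and 0% = 0.29 µM artemisinin.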 The conditions noted are these: P. falciparum 3D7 proliferation; at 28.7 µM (top of the series). An outline of the steps: (§1)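 Parasite DNA was quantified by SYBR Green I fluorescence (ex 485, em 535 nm) after overnight lysis in saponin/Triton buffer at room temperature. Cultures at 0.3% parasitemia and 2.5% hematocrit were first exposed to compound for 72 h at 37 C; signals were normalised to artemisinin (0.29 uM) and vehicle wells.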

A short description of test [2]: qHTS profiling for inhibitors of Plasmodium falciparum (DD2) proliferation (AID 743323). The conditions noted are these: lower = more inhibition; at 28.7 µM (top of the series). Summed up:
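Parasite DNA quantified by SYBR Green fluorescence (ex 485, em 535 nm) after saponin/Triton lysis and overnight dark incubation. Cultures: 0.3% parasitemia, 2.5% hematocrit, 72 h, 37 C; data scaled between DMSO and 0.29 uM artemisinin.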

The nature of test [3]: qHTS profiling of the MIPE4 collection as inhibitors of Plasmodium falciparum (3D7) proliferation (AID 743344).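 Note: scaled between DMSO vehicle wells and 0.29 µM artemisinin as full inhibition.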 To be noted: P. falciparum 3D7 in erythrocytes, SYBR Green DNA fluorescence, 72 h; at 28.5 µM (top of the series) unless noted. Summed up:
as §1

Test [4] is described as follows: qHTS profiling of the MIPE4 collection as inhibitors of Plasmodium falciparum (DD2) proliferation (AID 743345). The conditions noted are these: P. falciparum Dd2 in erythrocytes, SYBR Green DNA, 72 h; at 28.5 µM (top of the series) unless noted. An outline of the steps:
as §1

A short description of test [5]: qHTS profiling of the MIPE4 collection as inhibitors of Plasmodium falciparum (HB3) proliferation (AID 743347).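 Note: plate controls were DMSO vehicle wells for no effect and artemisinin wells for full effect.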 The conditions noted are these: P. falciparum HB3 in erythrocytes, SYBR Green DNA, 72 h; at 28.5 µM (top of the series) unless noted. Summed up:
as §1

A short description of test [6]: High-throughput drug toxicity screening in the BPDCN cell line Gen2.2 (AID 1224824).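 Note: cells exposed to compounds for 48 h before reading.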 To be noted: Gen2.2 BPDCN cells; at 45.8 µM (top of the series) unless noted. An outline of the steps: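 Seed 500 exponentially growing Gen2.2 cells/well; add compounds by pin tool; incubate 48 h, 37 °C, 5% CO2; add CellTiter-Glo, 15 min RT; read luminescence. % activity vs DMSO (100%) and bortezomib (0%).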

Test [7] is described as follows: High-throughput drug toxicity screening in the BPDCN cell line Cal-1 (AID 1224825). To be noted: Cal-1 BPDCN cell viability, qHTS; at 45.8 µM (top of the series) unless noted. Summed up: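 Viability of the BPDCN line Cal-1 is measured as ATP-based luminescence (CellTiter-Glo) following 48 h incubation with compounds. Percent activity uses DMSO-treated wells as 100% and 9.2 uM bortezomib as 0%.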

The nature of test [8]: qHTS profiling of the MIPE4 collection as inhibitors of Plasmodium falciparum (DD2) proliferation (Rep 2) (AID 743346). The conditions noted are these: P. falciparum Dd2 in erythrocytes, SYBR Green DNA, 72 h; at 28.5 µM (top of the series) unless noted. An outline of the steps: as §1
Test [9] can be described thus: qHTS profiling for inhibitors of Plasmodium falciparum (HB3) proliferation (AID 743324).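 Note: 100% = DMSO vehicle wells and 0% = artemisinin-treated control wells.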 The conditions noted are these: Plasmodium falciparum HB3 blood-stage proliferation; at 28.7 µM (top of the series). An outline of the steps: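 SYBR Green fluorescence (485 ex/535 em) of lysed cultures, incubated overnight at room temperature in the dark, quantifies parasite DNA. Infected erythrocytes at 0.3% parasitemia and 2.5% hematocrit were exposed 72 h; values normalized to DMSO and 0.29 uM artemisinin controls.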

Consider `Cc1cccc(C=NNc2cc(N3CCOCC3)nc(OCCc3ccccn3)n2)c1`, for which the remaining parasite growth % (stronger effect = lower value) in test [1] worked out at 3.29%. In test [2], the activity, percent of control is 8.46%. The parasite growth, % of DMSO control in test [3] amounted to 5.56%. Further, the parasite growth remaining, % of DMSO control (lower = more inhibition) in test [4] was 15.2%. In test [5], this compound registered a growth, % of control of 4.79%. Moreover, the cell viability, % of control (lower = more cytotoxic) in test [6] came out at 60.1%. In addition, in test [7], the viability (% of control) was 63.7%.
With `O=C(O)c1ccc2c(c1)nc(Nc1cccc(Cl)c1)c1ccncc12`, the activity, percent of control in test [2] was found to be 12.2%. Also, the parasite growth, % of DMSO control in test [3] was found to be 6.23%. Also, the parasite growth remaining, % of DMSO control (lower = more inhibition) in test [4] was found to be 9%. In [8], this compound gave a parasite growth, % of control (lower = inhibition) of 9.96%. Besides, in [5], the growth, % of control was found to be 4.4%. The cell viability, % of control (lower = more cytotoxic) in [6] turned out to be 84.5%. Moreover, the viability (% of control) in [7] is 72.1%.
With `c1nc2nc(Nc3ccc(N4CCOCC4)cc3)nc(NC3CCCCC3)c2[nH]1`, the activity, percent of control in test [2] stood at 13.5%. For the same compound, the parasite growth, % of DMSO control in test [3] was determined as 12.6%. Further, in test [4], the parasite growth remaining, % of DMSO control (lower = more inhibition) is 31.3%. Also, the parasite growth, % of control (lower = inhibition) in test [8] stood at 10.2%. Further, the growth, % of control in [5] was 4.57%. Besides, the cell viability, % of control (lower = more cytotoxic) in test [6] is 9.78%. Also, the viability (% of control) in [7] came out at 8.54%.
As to `CC1(O)CC(c2nc(-c3ccc4ccc(-c5ccccc5)nc4c3)c3c(N)nccn23)C1` (stereo not given), in test [2], the activity, percent of control stood at 2.21%. In [3], this compound displayed a parasite growth, % of DMSO control of 9.23%. The compound further registered a parasite growth remaining, % of DMSO control (lower = more inhibition) in [4] of 19%. In [8], this compound had a parasite growth, % of control (lower = inhibition) of 10.7%. Also, the growth, % of control in [5] is 5.32%. For the same compound, the cell viability, % of control (lower = more cytotoxic) in [6] is 117%. Also, the viability (% of control) in test [7] was 8.23%.
With `Cn1cncc1[C@@](N)(c1ccc(Cl)cc1)c1ccc2c(c1)c(-c1cccc(Cl)c1)cc(=O)n2C`, the remaining parasite growth % (stronger effect = lower value) in [1] is -0.555%. In addition, the activity, percent of control in test [2] is 5.8%. The parasite growth, % of DMSO control in [3] was determined as 6.1%. Besides, the parasite growth, % of control (lower = inhibition) in test [8] amounted to 20.3%. Also, in test [6], the cell viability, % of control (lower = more cytotoxic) was determined as 3.19%. In test [7], the viability (% of control) is 2.26%.
For `O=c1[nH]nc(Sc2ncc([N+](=O)[O-])s2)n1-c1ccc2c(c1)OCCO2`, the remaining parasite growth % (stronger effect = lower value) in test [1] was determined as 21%. In addition, the activity, percent of control in [2] was determined as 65.9%. The compound further had a parasite growth, % of DMSO control in test [3] of 59.7%. Also, the parasite growth remaining, % of DMSO control (lower = more inhibition) in [4] came to 64.7%. Moreover, in test [5], the growth, % of control was determined as 62.4%. Also, the cell viability, % of control (lower = more cytotoxic) in test [6] was 3.22%. Besides, the viability (% of control) in test [7] came to 2.62%.
On to `Cc1cnc(-c2cnc(NCCNc3ccc(C#N)cn3)nc2-c2ccc(Cl)cc2Cl)[nH]1`, for which the activity, percent of control in test [2] worked out at 90.2%. The same compound had a remaining proliferation (% of control), lower = more inhibition in test [9] of 53.7%. Moreover, in [3], the parasite growth, % of DMSO control is 34.7%. Moreover, the parasite growth remaining, % of DMSO control (lower = more inhibition) in test [4] worked out at 76.5%. The parasite growth, % of control (lower = inhibition) in test [8] came out at 40.9%. This compound also gave a growth, % of control in [5] of 27.2%. Moreover, the cell viability, % of control (lower = more cytotoxic) in test [6] is 229%. For the same compound, in test [7], the viability (% of control) is 38.3%.
For `CC(C)(C)c1cc(NC(=O)Nc2ccc(-c3cn4c(n3)sc3cc(OCCN5CCOCC5)ccc34)cc2)no1`, the activity, percent of control in [2] amounted to 0.456%. Also, the parasite growth, % of DMSO control in test [3] was found to be 4.46%. In addition, the parasite growth remaining, % of DMSO control (lower = more inhibition) in [4] stood at 7.47%. In test [8], this compound had a parasite growth, % of control (lower = inhibition) of 15.2%. In addition, the growth, % of control in test [5] was 2.53%. The cell viability, % of control (lower = more cytotoxic) in test [6] is 252%. This compound also displayed a viability (% of control) in test [7] of 75.9%.
Regarding `CN(C)CC=CC(=O)Nc1cc2c(Nc3ccc(F)c(Cl)c3)ncnc2cc1O[C@H]1CCOC1`, the activity, percent of control in test [2] amounted to 0.518%. Moreover, in test [3], the parasite growth, % of DMSO control stood at 6.72%. In test [4], this compound showed a parasite growth remaining, % of DMSO control (lower = more inhibition) of 7.96%. This compound returned a parasite growth, % of control (lower = inhibition) in test [8] of 9.26%. Also, the growth, % of control in test [5] was 8.85%. In addition, the cell viability, % of control (lower = more cytotoxic) in test [6] came out at 6.25%. In test [7], this compound registered a viability (% of control) of 5.7%.
For the compound `Cc1[nH]c2ccccc2c1CCNCc1ccc(C=CC(=O)NO)cc1`, the activity, percent of control in test [2] was -0.223%. For the same compound, in test [3], the parasite growth, % of DMSO control is 4.38%. The compound further gave a parasite growth remaining, % of DMSO control (lower = more inhibition) in [4] of 7.14%. This compound also returned a parasite growth, % of control (lower = inhibition) in test [8] of 6.72%. The compound also gave a growth, % of control in test [5] of 2.36%. The cell viability, % of control (lower = more cytotoxic) in test [6] came out at 7.87%. For the same compound, in [7], the viability (% of control) worked out at 7.62%.
